Where “and” joins values, the source holds several entries; their conditions need not be identical. Identical values can stand only once. Among all 220,000 compounds or so, about 16,000 (7.3%) were called active. Roughly 25% stayed inconclusive and do not appear here. This is one part of a sample in which actives are shown more often than they occur. Unmarked numbers belong to inactive results. The call rests on the fitted dose curve; in most records, active means well fitted inhibition curve with a large enough effect (not every such curve was filed as active); inconclusive means small, poorly fitted or top-dose-only effect, or another doubt; inactive means no such curve, though single readings can be large or run the other way.
target: Aldehyde dehydrogenase 1A1 (Homo sapiens) (UniProt P00352); test: qHTS Assay for Inhibitors of Aldehyde Dehydrogenase 1 (ALDH1A1); settings: Purified ALDH1A1, NADH fluorescence, propionaldehyde substrate; series mostly up to 75.3 µM; activity, negative = inhibition: at the top concentration;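 on activity, negative = inhibition: plate controls were no enzyme wells and a reference inhibitor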
Sequence (P00352 whole entry, looked up): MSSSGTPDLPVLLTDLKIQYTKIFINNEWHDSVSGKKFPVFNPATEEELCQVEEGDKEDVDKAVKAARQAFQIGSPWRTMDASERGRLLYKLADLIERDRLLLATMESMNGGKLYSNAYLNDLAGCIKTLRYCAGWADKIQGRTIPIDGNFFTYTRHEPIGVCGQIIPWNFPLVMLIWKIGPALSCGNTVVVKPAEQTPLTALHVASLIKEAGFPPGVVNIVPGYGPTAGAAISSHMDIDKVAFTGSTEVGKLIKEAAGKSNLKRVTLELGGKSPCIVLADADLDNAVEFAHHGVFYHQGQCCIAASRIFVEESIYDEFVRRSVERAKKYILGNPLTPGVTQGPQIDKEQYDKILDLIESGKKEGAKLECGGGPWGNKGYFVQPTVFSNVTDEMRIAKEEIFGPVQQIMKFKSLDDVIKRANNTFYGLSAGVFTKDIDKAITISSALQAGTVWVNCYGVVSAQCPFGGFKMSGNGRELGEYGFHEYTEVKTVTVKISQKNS
Potency means the concentration at half of the fitted maximal effect.

| Compound | Potency | activity, negative = inhibition |
| --- | --- | --- |
| CCCOC(=O)C1C2c3ccccc3C(c3ccccc32)C1C(=O)O (stereo not given) | – | -3.46% |
| CC12CN3CC(C)(CN(C1)C3c1cccs1)C2 (stereo not given) | – | 4.85% |
| COC(=O)c1ccc2[se]c(CC3CCCCC3)c(I)c2c1 | – | 4.76% |
| CN1CCN(C(=O)O[C@@H]2c3nccnc3C(=O)N2c2ccc(Cl)cn2)CC1 | – | -0.229% |
| Cc1cc(C)cc(NC(=S)NC2CC3CCCC(C2)N3Cc2cccs2)c1 (stereo not given) | – | -4.86% |
| CCN1C[C@]2(COC)C(O)C[C@H](OC)[C@@]34C5C[C@]6(O)C(OC)C(O)[C@](OC(C)=O)(C5C6OC(=O)c5ccccc5)C(C(OC)C23)C14 (stereo not given in full) | – | -3.76% |
| CCCCC(=O)N/N=C/c1c(O)n(CC)c(=S)n(CC)c1=O | – | -14.7% |
| N#CC1=C(N)Oc2c(c(=O)oc3ccccc23)C1c1ccccc1OC(=O)c1cccs1 (stereo not given) | – | 4.05% |
| O=C(NCC(c1cccnc1)N1CCN(c2ccccc2)CC1)Oc1ccccc1 (stereo not given) | – | -6.2% |
| CCOC(=O)C1=C(C)OC(N)=C(C(=O)OC)C12C(=O)Nc1ccc(Br)cc12 (stereo not given) | – | 0.235% |
| COc1ccc(CCn2c(O)c(C=NC3CC3)c(=O)[nH]c2=O)cc1OC | – | 11% |
| O=C1C2CCN(CC2)C1(CO)CO | inactive | – |
| Fc1ccc(C(OCCN2CCN(C/C=C\c3ccccc3)CC2)c2ccc(F)cc2)cc1 | – | -3.07% |
| COc1ccc2c3c1O[C@H]1C[C@@H](O)C=C[C@@]31CCN(C)C2 | – | -3.43% |
| CNC(C)[C@@H](O)c1ccccc1 (stereo not given in full) | – | -5.15% |
| CC1CCCCN1Cc1cccnc1 (stereo not given) | – | -10.2% |
| COc1ccc(C2=NOC(COC(=O)c3ccc4ccccc4n3)C2)cc1 (stereo not given) | 5.62 µM (active) | – |
| O=C1C2(Cl)C3(Cl)C4(Cl)C(Cl)(Cl)C5(Cl)C3(Cl)C1(Cl)C5(Cl)C24Cl (stereo not given) | – | 0.669% |
| c1ccc2sc(N3CCNCC3)nc2c1 | – | 8.53% |
| COc1cc2c(cc1OC)[C@@H]1C(=O)c3ccc(O)c(CC=C(C)C)c3OC1CO2 (stereo not given in full) | – | 9.01% |
| ClCCBr | – | 6.88% |
| c1ccc2sc(SNC3CCCCC3)nc2c1 | 0.794 µM (active) | – |
| CCOC(=O)C(O)(c1ccc(N=Cc2ccccc2O)c(C)c1)C(F)(F)F (stereo not given) | – | -8.17% |
| CN(C)CCCN=Cc1c(O)n(Cc2ccco2)c(=O)[nH]c1=O | – | -1.51% |

| Compound | Potency | activity, negative = inhibition |
| --- | --- | --- |
| Cn1c(O)c(C=NCCCC(=O)O)c(=O)n(C)c1=O | – | -4.25% |
| CC1(C)C(c2ccccc2)=NC(c2cccnc2)=[N+]1[O-] | – | 4.87% |
| O=C(C1CC(=O)N(C2CCCC2)C1)N1CCC2(CC1)OCCO2 (stereo not given) | – | 2.67% |
| O=C(CN1CCCC1=O)NCCc1ccccc1 | – | 4.93% |
| CC(=O)Cc1ccc(OC(C)C)cc1 | – | 4.31% |
| COC(=O)N(c1ccc(OC)cc1)P1(=S)OCCC(C)O1 (stereo not given) | 2.24 µM (active) | – |
| CC(=O)c1c(O)c(C)c(O)c(Cc2c(O)c3c(c(C(=O)/C=C/c4ccccc4)c2O)OC(C)(C)C=C3)c1O | 17.8 µM (active) and 14.1 µM (active) | – |
| CCCn1c(C(=O)c2ccccc2OC)nc2ccccc21 | – | -12.3% |
| CN(C)C1C(=O)C(C(N)=O)=C(O)[C@@]2(O)C(=O)C3=C(O)c4c(O)cccc4[C@@](C)(O)C3C[C@@H]12 (stereo not given in full) | – | -12.3% |
| COc1ccc(C(=O)C2CCCN(Cc3ccc(C)s3)C2)cc1OC (stereo not given) | – | -3.12% |
| CCOC(=O)C1CN(C)CCC1=O (stereo not given) | – | 3.02% |
| CCOC(=O)c1ncn2c1[C@@H]1CCCN1C(=O)c1cc(OC)ccc1-2 | – | -5.12% |
| O=Cc1cn(Cc2ccc(F)cc2Cl)c2ccccc12 | 3.16 µM (active) | – |
| CC(C)CC(C)Nc1ccc(Nc2ccccc2)cc1 (stereo not given) | 14.1 µM (active) | – |
| Cc1cccc([C@H](C)c2cnc[nH]2)c1C | – | -6.99% |
| CN(C)c1nc(N(C)C)nc(N(C#N)CCCl)n1 | 6.31 µM (active) | – |
| CC[C@H]1CN2CCc3cc(OC)c(OC)cc3[C@@H]2C[C@@H]1C[C@H]1NCCc2cc(OC)c(OC)cc21 | inactive | – |
| Cc1ccc(-c2cc(C(=O)N3CCC4(CC3)OCCO4)no2)cc1 | – | -7.21% |
| CCN(CC)P(=O)(Oc1cccc(C)c1)N(CC)CC | – | 2.46% |
| c1ccc(C2NCc3ccccc3-n3cccc32)cc1 (stereo not given) | – | -2.04% |
| C=CCN1C(=O)C2(C(C(=O)OCC)=C(N)Oc3c2c(=O)oc2ccccc32)c2ccccc21 (stereo not given) | 0.398 µM (active) | – |
| CC(C(=O)Nc1ccc(Cl)cc1Cl)N1CC=C(c2ccccc2)CC1 (stereo not given) | – | -8.8% |
| ClC(Cl)(Cl)c1ccccc1 | inactive | – |
| O=C1NC(=O)N(c2ccc(F)cc2)C(=O)/C1=C/c1ccc2c(c1)CCCN2Cc1ccccc1 | 0.158 µM (active) | – |

| Compound | Potency | activity, negative = inhibition |
| --- | --- | --- |
| CC(=O)Nc1ccccc1C(=O)OCC(=O)c1cccc2ccccc12 | – | 1.69% |
| COC1=C[C@]23CCCN2CCc2cc4c(cc2[C@@H]3[C@@H]1O)OCO4 | – | -1.15% |
| O=c1oc2ccccc2c(O)c1C(c1ccccc1O)c1c(O)c2ccccc2oc1=O | – | 10.4% |
| C[C@H]1CC[C@@]2(NC1)O[C@@H]1C[C@H]3[C@@H]4CC=C5C[C@@H](O)CC[C@]5(C)[C@@H]4CC[C@]3(C)[C@@H]1[C@@H]2C | – | 6.18% [at 20.9 µM] |
| C/C(=C\C=C/[C@@H](C)C(=O)O)[C@H]1CN[C@H](C(=O)O)[C@@H]1CC(=O)O | – | -4.2% |
| COc1cc(C(=S)N2CCOCC2)ccc1O | 18.9 µM (active) | – |
| C1CC[C@H]([C@@]23C[C@H](C[C@H]4CCCN[C@H]42)[C@@H]2CCCCN2C3)NC1 | – | 5.48% |
| C[C@@H]1C[C@@H]2O[C@H]2/C=C\C=C\C(=O)Cc2c(Cl)c(O)cc(O)c2C(=O)O1 | – | -5.35% |
| NC[C@H](O)c1ccc(O)cc1 | – | -2.77% [at 20.9 µM] |
| CC(C)(O)c1[se]c2ccccc2c1I | – | -9.12% |
| CC[N+]1(C)CCCC(OC(=O)C(O)(c2ccccc2)c2ccccc2)C1 (stereo not given) | inactive | – |
| O=C1NC(=O)C(CCc2ccccn2)(Cc2cccc(Cl)c2Cl)C(=O)N1c1ccc(Br)cc1 (stereo not given) | – | 2.63% |
| c1ccc2sc(C3CCCNC3)nc2c1 (stereo not given) | – | 8.39% |
| CN(C)c1ccc(/C=C2\CC3C4CC=C5CC(O)CCC5(C)C4CCC3(C)C2=O)cc1 (stereo not given) | – | 1.47% |
| O=C(OCC(=O)c1cccs1)C1=COCCO1 | 14.1 µM (active) | – |
| Cc1ccc(-c2nn(CCC#N)cc2C(=O)O)cc1C | – | 18.1% |
| CCN1C[C@@]2(COC)CC[C@H](OC)[C@]34[C@@H]1[C@]1(OCO[C@@]15C[C@@H](OC)C1C[C@H]3[C@H]5[C@@H]1OC)[C@H](O)[C@@H]24 | – | -7.9% [at 20.9 µM] |
| Cc1ccsc1C(=O)C1CCCN(Cc2ccc(O)cc2)C1 (stereo not given) | – | -0.25% |
| ClC(Cl)=C(Cl)C(Cl)=C(Cl)Cl | – | 6.19% |
| NCC[Se][Se]CCN | 3.55 µM (active) | – |
| CC(=O)CC(C)C | 12.6 µM (active) | – |
| C=CCN1CCC23c4c5ccc(O)c4O[C@H]2C(=O)CC[C@@]3(O)C1C5 (stereo not given in full) | inactive | – |
| CC(C)n1c(=O)c(C=Nc2ccc(Br)cc2)c(O)n(Cc2ccco2)c1=O | 14.1 µM (active) | – |
| Cc1ccc(S(=O)(=O)O[C@H]2CN3CCC2CC3)cc1 | – | 4.24% [at 13.5 µM] |

| Compound | Potency | activity, negative = inhibition |
| --- | --- | --- |
| CC[N+](CC)(CC)CCCCCCCCCC[N+](CC)(CC)CC | – | 0.542% |
| CC(=O)c1c(O)c(C)c(O)c(Cc2c(O)c3c(c(C(=O)/C=C\c4ccccc4)c2O)OC(C)(C)C=C3)c1O | 22.4 µM (active) | – |
| COC1=C[C@@H]2[C@@H]3Cc4ccc(OC)c(O)c4[C@]2(CCN3C)CC1=O | – | 0.364% |
| CN(C)C(=O)Oc1cc(=O)n2c3c(cccc13)CCC2 | – | -0.966% |
| CCC/C(=N\O)c1c[nH]c2ccccc12 | – | 5.13% |
| CCCC[N+]1(C)C2CC(OC(=O)C(CO)c3ccccc3)CC1C1OC12 (stereo not given) | inactive | – |
| CN(C)/C=C(\C=[N+](C)C)c1[nH]ncc1[N+](=O)[O-] | – | -1.75% |
| O=C(CSC1c2ccccc2-c2ccccc21)N/N=C/c1ccccc1 | – | -2.88% |
| CO[C@@H]1C[C@@H](C[C@H]2CC[C@H](C)[C@@H]([C@@H](C)C(=O)O)O2)O[C@]2(O[C@](C)([C@H]3CC[C@@](C)(C4OC([C@H]5O[C@@](O)(CO)[C@H](C)C[C@@H]5C)C[C@@H]4C)O3)C[C@H]2C)[C@@H]1C (stereo not given in full) | – | -0.0239% |
| NCC(O)c1ccc(O)cc1 (stereo not given) | inactive | – |
| COC(=O)CN1C(=O)C2(C(C(=O)OC)=C(N)Oc3ccccc32)C2=C1CC(C)(C)CC2=O (stereo not given) | 1 µM (active) | – |
| CCc1cccc2c(C#N)cn(CC(=O)N3CCOCC3)c12 | – | 0.358% |
| CCOc1ccc(C2SCC(=O)Nc3c2c(C)nn3C2CCOC(C)(C)C2)cc1 (stereo not given) | – | 19.5% |
| CCOC(=O)CC1=C(C(=O)OCC)C2(C(=O)N1)C(C(=O)OC)=C(N)Oc1ccccc12 (stereo not given) | – | 6.23% |
| CCOCCc1c(O)[nH]c(=S)[nH]c1=O | – | -3.64% |
| O=C(O)C1C2CCC(O2)C1C(=O)O (stereo not given) | – | 8.57% |
| CCCCCCCCCCCCCC(=O)O[C@@H]1[C@@H](C)[C@@]2(O)[C@@H](C=C(CO)C[C@]3(O)C(=O)C(C)=C[C@@H]23)[C@@H]2C(C)(C)[C@]12OC(C)=O | – | -2.86% |
| CC(=O)NC(=O)NC(C)Cc1ccccc1 (stereo not given) | – | 4.95% |
| Cc1cccc(N2C(=O)NC(=O)/C(=C\c3cnn(-c4ccccc4)c3)C2=O)c1 | 7.08 µM (active) | – |
| c1ccc(CN2CC[C@@]3(CCCNC3)C2)cc1 | – | 6.49% |
| Cc1cc(-c2ccc(N)c(C)c2)ccc1N | 28.2 µM (active) | – |
| CC(C)(c1ccc(OC[C@@H]2CO2)cc1)c1ccc(OC[C@H]2CO2)cc1 | – | -3.47% |
| C=CCSSCC=C | 6.31 µM (active) | – |
